Several values for one entry are separate records, joined by “and”; a condition that tells them apart may be missing. Equal values may be shown once. The whole screen tested about 5,500 compounds, of which about 2,000 (36%) were called active. Roughly 18% stayed inconclusive and do not appear here. Cut-off read from the data, not from the text of the source: active = normalized growth mostly below about 0.91 (no sharp cut-off); inconclusive = no clear call, values can overlap the other calls; inactive = mostly above about 0.92. The list shows a part of the results.
Experiment: chemical genetic growth profiling, strain panel (AID 1159580);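 note: tested at 20 µM; growth read once vehicle control cultures reached saturation at 30 °C; 1 = growth at the plate median or of vehicle wells; lower values mean less growth of the strain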
Settings: S. cerevisiae deletion strains, growth OD

Measured: normalized growth

CCC[C@H](N[C@@H](C)C(=O)N1[C@H](C(=O)O)C[C@@H]2CCCC[C@@H]21)C(=O)OCC
inactive: locus YAL013W, strain DEP1, active compounds read low 1.01 | locus YAL021C, strain ccr4, active compounds read low 1.01 | locus YAL026C, strain drs2, active compounds read low 1.01 | locus YAL030W, strain snc1, active compounds read low 1.02 | locus YBL061C, strain skt5, active compounds read low 1.01 | locus YBR009C, strain hhf1, active compounds read low 1.01 | locus YBR021W, strain FUR4, active compounds read low 1.03 | locus YBR023C, strain chs3, active compounds read low 1.02 | locus YBR171W, strain sec66, active compounds read low 1.02 | locus YBR229C, strain ROT2, active compounds read low 1 | locus YBR231C, strain swc5, active compounds read low 1.02 | locus YBR279W, strain paf1, active compounds read low 1.01 | locus YCL011C, strain gbp2, active compounds read low 1.01 | locus YCL016C, strain dcc1, active compounds read low 1.01 | locus YCL029C, strain bik1, active compounds read low 1.04 | locus YCL069W, strain vba3, active compounds read low 1.02 | locus YCR088W, strain abp1, active compounds read low 1.02 | locus YDL005C, strain med2, active compounds read low 1.01 | locus YDL035C, strain GPR1, active compounds read low 1.01 | locus YDL040C, strain nat1, active compounds read low 1.01 | locus YDL074C, strain BRE1, active compounds read low 1.02 | locus YDL101C, strain DUN1, active compounds read low 1.01 | locus YDL134C, strain PPH21, active compounds read low 1.01 | locus YDL185W, strain tfp1, active compounds read low 1.02 | locus YDL192W, strain arf1, active compounds read low 1.02 | locus YDR001C, strain nth1, active compounds read low 1.01 | locus YDR069C, strain doa4, active compounds read low 1.03 | locus YDR101C, strain arx1, active compounds read low 1.01 | locus YDR137W, strain rgp1, active compounds read low 0.99 | locus YDR150W, strain NUM1, active compounds read low 1.02 | locus YDR159W, strain sac3, active compounds read low 1.02 | locus YDR162C, strain NBP2, active compounds read low 1.01 | locus YDR195W, strain ref2 1.04 | locus YDR297W, strain sur2, active compounds read low 1.02 | locus YDR318W, strain mcm21, active compounds read low 1.02 | locus YDR334W, strain swr1, active compounds read low 1.01 | locus YDR335W, strain msn5, active compounds read low 1.01 | locus YDR388W, active compounds read low 1.03 | locus YDR392W, strain spt3, active compounds read low 0.981 | locus YDR502C, strain sam2, active compounds read low 1.01 | locus YEL003W, strain gim4, active compounds read low 1.01 | locus YEL037C, strain rad23, active compounds read low 1.02 | locus YEL061C, strain CIN8 (second series), active compounds read low 1.01 | locus YEL061C, strain CIN8, active compounds read low 1 | locus YER015W, strain faa2, active compounds read low 1.01 | locus YER016W, strain bim1, active compounds read low 1.02 | locus YER110C, active compounds read low 1.02 | locus YER111C, strain swi4, active compounds read low 1.02 | locus YER155C, strain BEM2 (second series), active compounds read low 1.05 | locus YER155C, strain BEM2, active compounds read low 1 | locus YER167W, strain BCK2, active compounds read low 1.02 | locus YFR010W, strain ubp6, active compounds read low 1.03 | locus YGL078C, strain dbp3, active compounds read low 1.02 | locus YGL086W, strain mad1, active compounds read low 1.02 | locus YGL167C, strain pmr1, active compounds read low 1.02 | locus YGL173C, strain kem1, active compounds read low 1.01 | locus YGL227W, strain vid30, active compounds read low 1.02 | locus YGL240W, strain doc1, active compounds read low 1.03 | locus YGL248W, strain PDE1, active compounds read low 1.01 | locus YGL253W, strain hxk2, active compounds read low 1.02 | locus YGR078C, strain PAC10, active compounds read low 1.02 | locus YGR135W, strain pre9, active compounds read low 1.01 | locus YGR229C, strain SMI1, active compounds read low 1.02 | locus YGR252W, strain gcn5, active compounds read low 1.01 | locus YHR013C, strain ard1, active compounds read low 1.02 | locus YHR027C, strain rpn1, active compounds read low 1.02 | locus YHR030C, strain SLT2, active compounds read low 1.01 and 1 | locus YHR079C, strain IRE1 (second series), active compounds read low 1.01 | locus YHR079C, strain IRE1, active compounds read low 0.993 | locus YHR094C, strain hxt1, active compounds read low 1.02 | locus YHR129C, strain ARP1, active compounds read low 1.01 | locus YHR142W, strain chs7, active compounds read low 1.03 | locus YHR200W, strain rpn10, active compounds read low 1.03 | locus YIL066C, strain RNR3, active compounds read low 1.02 | locus YIL073C, strain SPO22, active compounds read low 1.03 | locus YIL125W, strain kgd1, active compounds read low 1.02 | locus YIR030C, strain dcg1, active compounds read low 1.01 | locus YJL092W, strain hpr5, active compounds read low 1.01 | locus YJL095W, strain BCK1 (second series), active compounds read low 1.02 | locus YJL095W, strain BCK1, active compounds read low 1.01 and 1 | locus YJL115W, strain asf1, active compounds read low 1.02 | locus YJL129C, strain trk1, active compounds read low 1.01 | locus YJL134W, strain LCB3, active compounds read low 1.02 | locus YJL154C, strain vps35, active compounds read low 1.01 | locus YJL164C, strain tpk1, active compounds read low 1.01 | locus YJL166W, strain qcr8, active compounds read low 1.04 | locus YJL168C, strain set2, active compounds read low 1.02 | locus YJL187C, strain SWE1 (second series), active compounds read low 1.01 | locus YJL187C, strain SWE1, active compounds read low 1.01 | locus YJR043C, strain POL32, active compounds read low 1.01 | locus YJR066W, strain TOR1, active compounds read low 0.96

From PubChem BioAssay AID1159580 (chemical genetic matrix, 2015)
